A short description of assay [1]: qHTS assay to identify small molecule agonists of the estrogen receptor alpha (ER-alpha) signaling pathway in the presence of an antagonist - cell viability counter screen (AID 1259386).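 Further: series mostly up to about 92 µM; cells exposed to compounds for 22 h at 37 °C before the viability read; nearly all actives have a fitted effect of over 30% in size.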 In short, it runs like this: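 In this counter screen, compound effects on VM7Luc4E2 viability were tested in the presence of the antagonist ICI-182,780 at 10.0nM final. Compounds were dosed at 15 concentrations, exposure lasted 22hr, and the CellTiter-Fluor signal was read.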

For assay [2], the target named is Progesterone receptor (Homo sapiens) (UniProt P06401). Kind of assay: qHTS assay to identify small molecule agonists of the progesterone receptor (PR) signaling pathway (AID 1346784; calls by dose curve; further: nearly all actives have a fitted effect of over 30% in size). The procedure, abridged:
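Reporter assay, GripTite PR-UAS-bla HEK 293T cells: 16 hr exposure to DMSO-dissolved compounds at 37C, 5% CO2, in steroid-depleted (2% charcoal-stripped FBS) medium; beta-lactamase measured by FRET fluorescence.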

Assay [3] in a line: qHTS assay to identify small molecule antagonists of the progesterone receptor (PR) signaling pathway - cell viability counter screen (AID 1346798). Further: series mostly up to about 92 µM; nearly all actives have a fitted effect of over 50% in size. In short, it runs like this:
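In the same plates used for the beta-lactamase readout, cell viability of compound- and R5020-treated PR-UAS-bla HEK293T cells (16 hr, 37C) was assessed by CellTiter-Glo luminescence.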
For orientation: Quantitative high-throughput screening tests each substance at several concentrations.

Assay [4] can be described thus: qHTS assay to identify small molecule agonists of the progesterone receptor (PR) signaling pathway - cell viability counter screen (AID 1346799; calls by dose curve; further: nearly all actives have a fitted effect of over 45% in size). The procedure, abridged: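 Multiplexed viability read: CellTiter-Glo luminescence, 30 min RT, following LiveBLAzer FRET measurement on PR-UAS-bla HEK293T cells exposed to compounds 16 hr.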
The nature of assay [5]: qHTS assay to identify small molecule antagonists of the TGF-beta/Smad signaling pathway - cell viability counter screen (AID 1346824). Further: nearly all actives have a fitted effect of over 50% in size. In short, it runs like this:
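SBE-bla HEK 293T cells, incubated overnight, then compound plus 0.25 ng/mL TGF-beta1 (stock added) for 5 hr at 37 C. Viability was read in the same wells by CellTiter-Glo luminescence after 30 min at room temperature.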

A short description of assay [6]: qHTS assay to identify small molecule agonists of the TGF-beta/Smad signaling pathway - cell viability counter screen (AID 1346829). Further: top concentration of the series differs between compounds; nearly all actives have a fitted effect of over 45% in size. The procedure, abridged: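 In parallel with the Smad reporter read, viability of HEK 293T cells stably carrying SBE-bla is quantified by ATP luminescence following 5 hr compound treatment.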
The nature of assay [7]: qHTS assay to identify small molecule agonists of the TGF-beta/Smad signaling pathway (AID 1346859; active means well fitted activation curve with a large enough effect in the signal ratio in the repeat runs, not every such curve was filed as active; the % refers to the signal ratio; further: series mostly up to about 77 µM). In short, it runs like this:
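Screening used HEK 293T SBE-bla cells at 4,000/well. Test agents: 5 hr, 37 C. Detection: FRET substrate, 2 hr RT, then excitation 405 nm with emissions at 460 and 530 nm.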

For assay [8], the target named is Thyrotropin-releasing hormone receptor (Homo sapiens) (UniProt P34981). Put plainly: qHTS assay to identify small molecule antagonists of the thyrotropin-releasing hormone receptor (TRHR) signaling pathway (AID 1346877; active means well fitted inhibition curve with a large enough effect in the repeat runs, not every such curve was filed as active; further: series mostly up to about 51 µM). In short, it runs like this:
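Kinetic fluorescence (3 min, 1 s resolution) following stimulation with TRH at 1 nM final; HEK293 cells bearing human TRHR; 5 min compound preincubation at RT; concentration-response over 15 points, triplicates.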

Assay [9] shares this target. Kind of assay: qHTS assay to identify small molecule agonists of the thyrotropin-releasing hormone receptor (TRHR) signaling pathway (AID 1346891; calls by dose curve; further: series mostly up to about 58 µM). In short, it runs like this: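 Readout was intracellular calcium fluorescence in TRHR-Hek293 cells. Cells were incubated 18 h, dye-loaded 2 h at 37 °C, and treated with compound in agonist mode.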
A short description of assay [10]: Human pregnane X receptor (PXR) small molecule agonists, qHTS cell viability counter screen (AID 1346977). Further: nearly all actives have a fitted effect of over 50% in size. Further: potency means the concentration at half of the fitted maximal effect. In short, it runs like this:
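In each well, the PXR reporter HepG2 line was checked for viability: CellTiter-Fluor reagent added 23hr post-dosing, fluorescence read after 1hr incubation at 37C.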

Assay [11] in a line: Caspase-3/7 induction in HepG2 cells by small molecules, qHTS assay (AID 1346978). Further: nearly all actives have a fitted effect of over 15% in size. In short, it runs like this: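 Wild-type HepG2 cells, 2,000/well, settled 5 hr at 37 C and 5% CO2, then compound-treated for 17 hr; caspase-3/7 activity read by luminescent Caspase-Glo 3/7 after 30 min at room temperature.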
A short description of assay [12]: Caspase-3/7 induction in CHO-K1 cells by small molecules, qHTS assay (AID 1346980). Further: nearly all actives have a fitted effect of over 15% in size. In short, it runs like this:
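Wild-type CHO-K1 cells exposed to compounds for 17hr at 37 C, 5% CO2. Caspase-3/7 activity then measured by Caspase-Glo 3/7 luminescence after 30min at room temperature.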

Assay [13] in a line: Caspase-3/7 induction in HepG2 cells by small molecules, qHTS cell viability counter screen (AID 1346981). Further: series mostly up to about 92 µM; nearly all actives have a fitted effect of over 30% in size. In short, it runs like this:
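In this quantitative HTS counter screen, compounds delivered in DMSO were left on unmodified HepG2 cells for 16 hr at 37 C. Viability was then determined fluorometrically with CellTiter-Fluor, in parallel with caspase-3/7 induction in the same wells.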

Assay [14] deals with Nuclear receptor subfamily 1 group I member 2 (Homo sapiens) (UniProt O75469). Kind of assay: Human pregnane X receptor (PXR) small molecule agonists, qHTS assay (AID 1346982). Further: nearly all actives have a fitted effect of over 35% in size. The procedure, abridged:
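Reporter HepG2 cells expressing PXR-Luc are cultured in charcoal-stripped FBS (5%), treated with compounds for 24 hr at 37 C, and assayed by ONE-Glo luminescence after 30 min at room temperature.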

The target in assay [15] is Nuclear receptor subfamily 1 group I member 2 (Rattus norvegicus) (UniProt Q9R1A7). Put plainly: Rat pregnane X receptor (rPXR) activation by small molecules, qHTS assay (AID 1346983). Further: nearly all actives have a fitted effect of over 20% in size. Particulars: rPXR luciferase reporter cells, One-Glo luminescence, 24 h; stronger effect = higher value. The procedure, abridged: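 Cell-based rPXR activation assay: rPXR cells, 2,000 per well, rested 5hr at 37 C, then exposed to compounds in DMSO for 24 hr at 37 C. Luciferase activity read by One-Glo luminescence after 30 min at room temperature.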

In assay [16] the target is Nuclear receptor subfamily 1 group I member 2 (Homo sapiens) (UniProt O75469). Kind of assay: CYP3A4 induction through human pregnane X receptor (PXR) by small molecules, qHTS assay (AID 1346984). Further: nearly all actives have a fitted effect of over 40% in size. In short, it runs like this: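 Induction measured in HepG2-based DPX-2 cells co-expressing human PXR and a CYP3A4 promoter-driven luciferase. After a 24-hour compound exposure, cells received CYP3A4 luciferin substrate at 3uM final for 3 hours, and light output was then recorded.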

Assay [17] concerns the target Acetylcholinesterase (Homo sapiens) (UniProt P22303). Kind of assay: Acetylcholinesterase (AChE) small molecule antagonists: colormetric cell-based qHTS assay (AID 1347395; calls by dose curve; further: nearly all actives have a fitted effect of over 30% in size; further: potency means the concentration at half of the fitted maximal effect). In short, it runs like this:
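After overnight attachment at 37 C, SH-SY5Y cells get 30 min compound exposure; detection cocktail (acetylthiocholine, DTNB) then incubates 90 min at 37 C, and absorbance reflects AChE-generated thiocholine.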

The nature of assay [18]: Caspase-3/7 induction in CHO-K1 cells by small molecules, qHTS cell viability counter screen (AID 1346979). Further: nearly all actives have a fitted effect of over 35% in size. The procedure, abridged:
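Following a 5hr settling period, CHO-K1 cells at 1,500 per well received DMSO-dissolved compounds. Cell viability was quantified 16hr later by CellTiter-Fluor fluorescence, measured after 1hr with reagent at 37C.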

Assay [19] concerns the target Nuclear receptor subfamily 1 group I member 2 (Homo sapiens) (UniProt O75469). Kind of assay: Human pregnane X receptor (PXR) activation by small molecules, qHTS assay (AID 1346985). Further: nearly all actives have a fitted effect of over 40% in size. In short, it runs like this: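 DPX-2 cells (HepG2 co-transfected with a PXR response element and a CYP3A4-promoter luciferase construct) were seeded at 2,000 per well, rested 5 hr at 37C, then exposed to DMSO-dissolved compounds for 24 hr. Activation was read as luciferase luminescence.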

The record followed here is PubChem BioAssay (Tox21).

A number with no mark means an inactive call. Results filed as inconclusive are left out. The source made the active and inactive calls. Unless noted, the call rests on the fitted dose curve; in most records, active means well fitted curve in the direction sought with a large enough effect in the repeat runs; inconclusive means weak or mixed curves; inactive means no such curve, though single readings can be large; an effect the other way counts as inactive or inconclusive.
On the % scale 0 is the no-effect control and ±100 the full control effect.

Acetylcholinesterase (Homo sapiens), sequence (P22303 whole entry, looked up): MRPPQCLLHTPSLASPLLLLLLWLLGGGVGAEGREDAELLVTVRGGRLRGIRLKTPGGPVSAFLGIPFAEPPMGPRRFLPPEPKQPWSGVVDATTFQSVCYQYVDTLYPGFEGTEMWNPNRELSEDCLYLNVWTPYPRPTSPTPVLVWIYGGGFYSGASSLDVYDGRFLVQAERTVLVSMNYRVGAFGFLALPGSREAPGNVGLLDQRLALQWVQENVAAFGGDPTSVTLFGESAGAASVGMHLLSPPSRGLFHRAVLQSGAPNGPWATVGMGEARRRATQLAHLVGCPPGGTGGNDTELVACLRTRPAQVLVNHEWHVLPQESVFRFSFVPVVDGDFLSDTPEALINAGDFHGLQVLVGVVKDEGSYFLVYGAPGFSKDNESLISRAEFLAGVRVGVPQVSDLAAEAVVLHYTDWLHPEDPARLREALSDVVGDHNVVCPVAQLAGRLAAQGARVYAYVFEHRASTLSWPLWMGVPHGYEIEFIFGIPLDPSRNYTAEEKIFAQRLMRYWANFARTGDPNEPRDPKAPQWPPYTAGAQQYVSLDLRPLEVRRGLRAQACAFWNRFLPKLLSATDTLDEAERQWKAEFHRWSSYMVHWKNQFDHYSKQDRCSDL
Thyrotropin-releasing hormone receptor (Homo sapiens), sequence (P34981 whole entry, looked up): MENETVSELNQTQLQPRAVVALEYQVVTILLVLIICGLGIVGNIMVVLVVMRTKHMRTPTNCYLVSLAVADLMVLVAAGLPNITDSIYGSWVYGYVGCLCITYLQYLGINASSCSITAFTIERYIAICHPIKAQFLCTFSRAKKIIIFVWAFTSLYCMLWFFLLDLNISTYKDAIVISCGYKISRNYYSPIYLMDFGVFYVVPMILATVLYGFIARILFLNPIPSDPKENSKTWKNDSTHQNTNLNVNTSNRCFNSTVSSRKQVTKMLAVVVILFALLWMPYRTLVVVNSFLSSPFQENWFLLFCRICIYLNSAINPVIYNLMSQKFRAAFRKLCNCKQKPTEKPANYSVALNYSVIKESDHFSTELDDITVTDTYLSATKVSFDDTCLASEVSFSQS
Progesterone receptor (Homo sapiens), sequence (P06401 whole entry, looked up): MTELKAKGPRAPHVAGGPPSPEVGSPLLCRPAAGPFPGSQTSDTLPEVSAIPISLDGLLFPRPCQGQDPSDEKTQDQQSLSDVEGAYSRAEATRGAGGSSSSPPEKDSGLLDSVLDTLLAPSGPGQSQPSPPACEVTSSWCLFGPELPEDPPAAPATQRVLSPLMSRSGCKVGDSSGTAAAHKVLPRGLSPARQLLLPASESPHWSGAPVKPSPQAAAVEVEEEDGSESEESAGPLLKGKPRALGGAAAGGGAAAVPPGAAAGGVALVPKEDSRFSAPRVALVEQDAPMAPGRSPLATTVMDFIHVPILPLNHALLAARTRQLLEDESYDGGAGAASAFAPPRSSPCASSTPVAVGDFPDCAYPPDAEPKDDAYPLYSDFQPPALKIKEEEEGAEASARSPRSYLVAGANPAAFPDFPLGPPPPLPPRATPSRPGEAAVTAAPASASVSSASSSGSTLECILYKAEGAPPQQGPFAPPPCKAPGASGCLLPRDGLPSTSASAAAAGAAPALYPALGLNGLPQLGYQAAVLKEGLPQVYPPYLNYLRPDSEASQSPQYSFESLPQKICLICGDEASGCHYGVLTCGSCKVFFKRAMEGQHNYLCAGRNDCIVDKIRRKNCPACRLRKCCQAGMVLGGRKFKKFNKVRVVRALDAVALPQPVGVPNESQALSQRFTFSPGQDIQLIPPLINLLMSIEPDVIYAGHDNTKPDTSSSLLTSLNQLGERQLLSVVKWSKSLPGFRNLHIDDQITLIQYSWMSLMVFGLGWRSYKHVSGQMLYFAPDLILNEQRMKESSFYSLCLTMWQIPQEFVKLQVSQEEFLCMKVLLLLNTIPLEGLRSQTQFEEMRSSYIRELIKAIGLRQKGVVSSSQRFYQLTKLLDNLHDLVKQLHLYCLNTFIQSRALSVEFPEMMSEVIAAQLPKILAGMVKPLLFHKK
Nuclear receptor subfamily 1 group I member 2 (Rattus norvegicus), sequence (Q9R1A7 whole entry, looked up): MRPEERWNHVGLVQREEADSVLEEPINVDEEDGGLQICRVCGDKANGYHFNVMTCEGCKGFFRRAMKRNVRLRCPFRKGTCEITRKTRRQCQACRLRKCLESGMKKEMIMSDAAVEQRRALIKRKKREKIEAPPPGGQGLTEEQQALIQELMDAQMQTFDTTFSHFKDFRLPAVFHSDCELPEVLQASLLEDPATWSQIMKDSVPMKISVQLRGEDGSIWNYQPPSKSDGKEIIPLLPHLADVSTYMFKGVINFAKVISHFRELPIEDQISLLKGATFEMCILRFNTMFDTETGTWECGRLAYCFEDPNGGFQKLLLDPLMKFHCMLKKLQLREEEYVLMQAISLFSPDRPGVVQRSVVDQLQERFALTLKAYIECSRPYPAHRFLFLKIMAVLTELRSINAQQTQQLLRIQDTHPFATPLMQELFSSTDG
Nuclear receptor subfamily 1 group I member 2 (Homo sapiens), sequence (O75469 whole entry, looked up): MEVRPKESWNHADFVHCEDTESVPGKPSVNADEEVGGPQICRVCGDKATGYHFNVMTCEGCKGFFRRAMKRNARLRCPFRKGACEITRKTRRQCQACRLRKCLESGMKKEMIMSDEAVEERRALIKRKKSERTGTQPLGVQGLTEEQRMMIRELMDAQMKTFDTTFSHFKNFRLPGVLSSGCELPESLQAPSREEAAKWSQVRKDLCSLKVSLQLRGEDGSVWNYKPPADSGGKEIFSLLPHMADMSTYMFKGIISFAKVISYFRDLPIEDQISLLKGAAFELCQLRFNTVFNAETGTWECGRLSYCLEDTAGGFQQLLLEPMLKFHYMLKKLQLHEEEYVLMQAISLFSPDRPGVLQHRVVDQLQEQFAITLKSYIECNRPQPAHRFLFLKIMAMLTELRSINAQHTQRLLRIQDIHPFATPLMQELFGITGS

Regarding `CN1C(=O)COc2c(C(=O)NC3CN4CCC3CC4)cc(Cl)cc21` (configuration not stated), the Potency entry in [1], in assay [2], in assay [3], in assay [4], in assay [6] and in assay [8] was “inactive” in each case. In addition, the Potency entry in assay [10], in assay [13], in assay [14] and in assay [16] was “inactive” in each case. In addition, the compound was classed as inactive in assay [5], in assay [7], in [9], in assay [11] and in assay [12]. In [15], the max activation was -0.408%. For the same compound, in [17], the Potency is 38.9 µM (active).

For `CC(C)C(C)(N)C#N` (configuration not stated), the Potency entry in assay [1], in assay [2], in assay [3], in assay [4], in assay [6] and in assay [8] was “inactive” each time. Further, the Potency result in [10], in assay [18], in assay [13], in [14] and in [17] was “inactive” each time. The compound was called inactive in assay [5], in assay [7], in [9], in [11] and in [12].

As for `C[C@H](CN1CCOCC1)C(C(=O)N1CCCC1)(c1ccccc1)c1ccccc1`, the Potency result in [1], in [2], in assay [3], in [4], in [8] and in assay [18] was “inactive” in each case. Also, the Potency result in assay [13] and in assay [17] was “inactive” throughout. In addition, the compound was classed as inactive in [5], in [7], in assay [9], in [11] and in assay [12]. In assay [10], the Potency is 83.4 µM (active).

Consider `CNC(=O)Oc1ccccc1C(C)C`, for which the Potency result in assay [1], in assay [2], in assay [3], in assay [4], in [6] and in assay [18] was “inactive” each time. In assay [13], the Potency entry is “inactive”. Besides, the call in [5], in [7], in [11] and in assay [12] was inactive. Moreover, the Potency in assay [17] is 3.56 µM (active).

For `CCCN1CCC[C@@H]2Cc3nc(N)ncc3C[C@H]21`, the Potency entry in assay [1], in [2], in [3], in [4], in assay [6] and in assay [8] was “inactive” in each case. Also, the Potency entry in [10], in assay [18], in [16] and in [19] was “inactive” throughout. The result in assay [5], in [7], in assay [9], in assay [11] and in [12] was inactive. Moreover, in [15], the max activation is -1.3%.

`CN=CNc1ccc(C)cc1C`: the Potency entry in [1], in assay [2], in assay [3], in [4], in assay [6] and in [10] was “inactive” in each case. Moreover, the Potency result in assay [18], in assay [14] and in assay [17] was “inactive” in each case. For the same compound, the result in [5], in assay [7], in [11] and in assay [12] was inactive.

Consider `Cc1ccc(Cl)c(O)c1`, for which the Potency result in [1], in assay [2], in assay [3], in assay [4], in assay [8] and in assay [10] was “inactive” in each case. Besides, the Potency result in [18], in assay [13], in [16], in assay [19] and in assay [17] was “inactive” in each case. For the same compound, the result in assay [5], in assay [7], in assay [9] and in assay [11] was inactive. Besides, in assay [15], the max activation is -0.916%.

`C=C(Cl)CSC(=S)N(CC)CC`: the Potency result in assay [1], in [2], in [3], in assay [4], in assay [6] and in assay [10] was “inactive” in each case. Moreover, the Potency entry in assay [18], in assay [13] and in [17] was “inactive” in each case. The result in [5], in [7], in [11] and in assay [12] was inactive.

For `BrCC1CO1` (configuration not stated), the Potency entry in assay [1], in [2], in [3], in assay [6], in assay [8] and in assay [10] was “inactive” throughout. Also, the Potency entry in assay [18], in [13], in assay [14] and in [17] was “inactive” each time. Besides, the call in [5], in assay [7], in assay [9], in assay [11] and in assay [12] was inactive.
